Laboratory results from PubChem BioAssay AID588342 (National Center for Advancing Translational Sciences (NCATS), 2011).
The campaign covered roughly 360,000 compounds. About 25,000 (6.9%) were called active. Roughly 9% stayed inconclusive and do not appear here. The call rests on the fitted dose curve; in most records, active means well fitted inhibition curve with a large enough effect; inconclusive means small, poorly fitted or top-dose-only effect; inactive means flat fitted curve, though single readings scatter. What follows is part of a selection rich in actives, with near analogues and random picks from the rest. Entries that show only a call come without a potency.

These molecules were tested against Luciferin 4-monooxygenase (Photinus pyralis) (UniProt P08659) (assay: qHTS profiling assay for firefly luciferase inhibitor/activator using purifed enzyme and Km concentrations of substrates (counterscreen for miR-21 project)). Conditions: purified FLuc, luminescence inhibition; series mostly up to 57.5 µM.
Outline: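 Biochemical qHTS of compounds, final roughly 60 µM downward over six points, against 10 nM purified firefly luciferase using Km concentrations of substrates (10 uM D-luciferin, 10 uM ATP) in Tris acetate pH 7.5 buffer; luminescence output.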
Further: nearly all actives have a fitted effect of over 55% in size.
Potency means the concentration at half of the fitted maximal effect.

Sequence of Luciferin 4-monooxygenase (Photinus pyralis) (P08659 whole entry, looked up): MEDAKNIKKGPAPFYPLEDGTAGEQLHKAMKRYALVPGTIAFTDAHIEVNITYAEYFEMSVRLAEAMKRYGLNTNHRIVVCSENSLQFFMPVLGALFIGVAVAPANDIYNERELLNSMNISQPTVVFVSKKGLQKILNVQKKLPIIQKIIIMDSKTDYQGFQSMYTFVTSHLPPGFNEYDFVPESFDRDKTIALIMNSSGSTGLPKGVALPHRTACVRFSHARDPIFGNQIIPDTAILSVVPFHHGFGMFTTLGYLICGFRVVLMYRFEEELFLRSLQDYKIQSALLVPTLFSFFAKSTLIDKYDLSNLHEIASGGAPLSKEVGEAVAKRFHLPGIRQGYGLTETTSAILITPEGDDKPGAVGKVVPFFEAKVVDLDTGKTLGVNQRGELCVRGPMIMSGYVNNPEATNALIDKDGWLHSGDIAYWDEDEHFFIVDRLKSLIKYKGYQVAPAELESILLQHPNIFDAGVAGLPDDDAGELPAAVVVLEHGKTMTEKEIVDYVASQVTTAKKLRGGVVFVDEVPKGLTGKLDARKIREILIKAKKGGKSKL

Compound | Potency | activity change, negative = inhibition
Cc1ccc(C(=O)COC(=O)CCN2C(=O)C3C4CC(C(Br)C4Br)C3C2=O)cc1 (stereo unspecified) | inactive | 
Cc1nc2scc(-c3cccs3)c2c(=O)n1N | inactive | 
COC(=O)c1cccnc1NC(=S)NC(C)C | inactive | 
COc1ccc(OC)c(NC(=O)CSC2=Nc3ccccc3C3=NC(CC(=O)NCCc4ccccc4)C(=O)N23)c1 (stereo unspecified) | inactive | 
Cc1ccc(-c2noc(CSc3nnc(-c4ccncc4)n3-c3ccc(F)cc3)n2)cc1 | inactive | 
CCc1ccc(CNC(=O)c2ccc(CS(=O)c3ccc(Br)cc3)o2)cc1 (stereo unspecified) | inactive | 
Cc1cc(Cl)c2oc(C(=O)N(C)C(C)c3ccccn3)c(C)c2c1 (stereo unspecified) | 19 µM (active) | 
CC(=O)Nc1ccc(C(=O)Nc2nc(-c3cc(C)n(Cc4ccccc4)c3C)cs2)cc1 | inactive | 
CCOC(=O)C1CCN(C(c2ccc(F)cc2)c2sc3nc(-c4ccco4)nn3c2O)CC1 (stereo unspecified) | inactive | 
COc1ccccc1-c1nnc(NC(=O)c2ccc3ncsc3c2)o1 | 13.5 µM (active) | 
Cc1cc(=O)[nH]c(N/N=C/c2c(C)nn(-c3ccccc3Cl)c2Cl)n1 | 21.3 µM (active) | 
Cc1nnc(N2CCCC(C(=O)NCCN(C)C)C2)c2nn(-c3ccccc3)c(C)c12 (stereo unspecified) | inactive | 
CCN(C(=O)Cn1cc(S(=O)(=O)N2CCN(c3ccccc3F)CC2)c2ccccc2c1=O)c1ccc(C)c(C)c1 | inactive | 
CC(=O)c1ccc(NC(=O)c2nc3nc(C)cc(C(F)F)n3n2)cc1 | inactive | 
CCOC(=O)c1cccnc1NC(=O)c1ccncc1 | inactive | 
CCOc1ccc(OCC)c(NC(=O)c2c(C)nn(-c3ccccc3)c2-n2cccc2)c1 | inactive | 
CCC(=O)NC(Nc1cc(C)ccn1)(C(F)(F)F)C(F)(F)F | inactive | 
Cc1ccc(NC(=O)C(Cc2ccccc2)NS(=O)(=O)c2ccc3c(c2)oc(=O)n3C)cc1C (stereo unspecified) | inactive | 
CCOc1ccc(NC(=O)CSc2c3c(nc4ccccc24)CCCC3)cc1 | inactive | 
Cc1c(Br)c([N+](=O)[O-])nn1CC(=O)N1CCN(Cc2ccccc2)CC1 | 13.5 µM (active) | 
Cc1cccc(NC(=O)CSc2nc3c(oc4ccccc43)c(=O)n2-c2ccc(F)cc2)c1 | inactive | 
COc1cc(C(=O)OCC(=O)NC(C)CCc2ccccc2)cc(OC)c1OC (stereo unspecified) | inactive | 
O=C(Cc1cccs1)Nc1nnc(C2CC2)s1 | inactive | 
CC(=O)Nc1cc(C(=O)NCc2ccc(F)cc2Cl)ccc1Sc1ccc(Cl)cc1 | inactive | 
CCOc1ccc(NC(=O)Nc2cc(C)on2)cc1 |  | -5.5% [at 2.3 µM] (inactive)
CCn1c(SCC(=O)Nc2nccs2)nnc1-c1ccncc1 | inactive | 

Compound | Potency | activity change, negative = inhibition
Cn1cncc1COC(=O)c1ccc(Cl)cc1 | inactive | 
CC(NC(=O)CN(C)S(=O)(=O)c1ccc(F)cc1)C1CC2CCC1C2 (stereo unspecified) | inactive | 
Cc1cc(=O)[nH]c(Nc2cccc(Br)c2)n1 | inactive | 
Cc1ccc(C)c(NC(=O)CN(C)C(=O)c2ccc3ncsc3c2)c1 | inactive | 
Cn1c(NN)nc2sc3c(c2c1=O)CCC3 | inactive | 
Cc1c(Cl)cccc1NC(=O)C1CCCN(C(=O)c2cnn(-c3ccccc3)c2-n2cccc2)C1 (stereo unspecified) | inactive | 
Cc1ccc(-c2csc(-c3c[nH]c4ccccc34)n2)cc1 | 12 µM (active) | 
O=S(=O)(c1ccc(Sc2nnc3ccccn23)nc1)N1CCOCC1 | inactive | 
CCOc1ccc(NC(=O)CN(C)C(=O)Cc2sc(C)nc2-c2ccc(F)cc2)cc1OCC | inactive | 
COc1cc2ccccc2cc1C(=O)Nc1ccc(N2CCOCC2)cc1 | inactive | 
CCCc1cc(C(=O)Nc2ccc(C(=O)OC)cc2)cs1 | inactive | 
Cc1cc(C)c2nc3nc(C)cc(C)c3c(N)c2c1 | 15.1 µM (active) | 
O=C(Cn1ncn2nc(-c3cccs3)cc2c1=O)NCc1cccc(Br)c1 | inactive | 
CN(C)c1ccc(N/C=C/C(=O)C(F)(F)F)cc1 | 10.7 µM (active) | 
O=C(Cn1nnc(-c2ccccc2)n1)NC(=O)NC1CCCC1 | inactive | 
Cc1ccccc1-c1nc2cc(NC(=O)c3cccc(OCCC(C)C)c3)ccc2o1 | inactive | 
CCc1c(C)nc2cc(C)[nH]n2c1=O | inactive | 
Cc1ccsc1C(=O)OCC(=O)c1cc(C)n(CC2CCCO2)c1C (stereo unspecified) | 0.151 µM (active) | 
C=CCOc1ccc(/C=C2\SC(=S)N(CCC(=O)O)C2=O)cc1 | 1.69 µM (active) | 
CCCN1CCN(CCCNC(=O)c2ccc3nc(Cc4ccccc4)oc3c2)CC1 | inactive | 
CC(=O)C1=C(C)NC(=O)NC1c1ccc2c(c1)OCO2 (stereo unspecified) | inactive | 
COC(=O)Cn1cc(/C=C/[N+](=O)[O-])c2ccccc21 | inactive | 
Cc1ccc(C)c(N2CCN(C(=O)CCc3nc4ccccc4[nH]3)CC2)c1 | inactive | 
CSc1ccccc1C(=O)Nc1cccc(C(C)=O)c1 | inactive | 
CCc1ccc(S(=O)(=O)n2ccnc2)cc1 | inactive | 
COc1cc(C(=O)N2CCN(C(=O)COc3cccc(C)c3)CC2)cc(OC)c1OC | inactive | 

Compound | Potency | activity change, negative = inhibition
CCOC(=O)c1cnc2c(c(C)nn2CC)c1Cl | inactive | 
CC(C)CNC(=O)CC(c1ccccc1)c1c(O)ccc2ccccc12 (stereo unspecified) | inactive | 
CC(OC(=O)c1ccc2ccccc2n1)C(=O)c1ccccc1 (stereo unspecified) | 0.953 µM (active) | 
Cc1c(NC(=O)c2cc(=O)c3ccccc3o2)c(=O)n(-c2ccccc2)n1C | inactive | 
C=CCNc1cnn(-c2ccc(C)cc2)c(=O)c1Cl | 15.1 µM (active) | 
CCOc1ccc(-c2nnn(CC(=O)N3CCN(c4ccc(OC)cc4)CC3)n2)cc1OCC | inactive | 
Cc1ccc(O)c(NC(=O)c2cc(-c3ccco3)on2)c1 | 6.01 µM (active) | 
O=C(/C=C/Sc1ncn[nH]1)c1ccc(Cl)cc1 | 1.9 µM (active) | 
CCOC(=O)c1c(C)oc2nc(C)nc(Nc3ccc(CC)cc3)c12 | inactive | 
CCOc1ccc(CNC(=O)c2cc(-c3ccc(Cl)s3)nc3ccccc23)cc1 | inactive | 
Cc1nnc2n1N=C(c1ccc3c(c1)NC(=O)CO3)CS2 | inactive | 
COc1ccc(C2CC(c3cccs3)=NN2c2ccc(F)cc2)cc1OC (stereo unspecified) | inactive | 
CCO[C@H]1OC(C(=O)Nc2ccccc2)=C[C@@H](C2CC2)[C@@H]1CCCO | inactive | 
O=C(Nc1cc(C(F)(F)F)ccc1Cl)c1cc2nc(-c3ccc4c(c3)OCO4)cc(C(F)(F)F)n2n1 | inactive | 
CCCCOC(=O)Nc1nnc(CC(=O)NCc2ccccc2)s1 | inactive | 
CC(C)c1ccc(NC(=O)CN(C)S(=O)(=O)c2ccc3c(c2)c(=O)n(C)c(=O)n3C)cc1 | inactive | 
Cc1c(Cl)cccc1NC(=O)Nc1ccc(C(=O)N2CCCC2)cc1 | 5.36 µM (active) | 
CCC(=O)Nc1ccc2nc(SCC(=O)N3CCc4ccccc43)sc2c1 | inactive | 
COc1cc(CN(CC2CCCO2)C(=O)c2ccccc2F)cc(OC)c1OC (stereo unspecified) | inactive | 
O=[N+]([O-])/C=C/c1ccc2c(ccn2Cc2ccccc2)c1 | 13.5 µM (active) | 
C/C=C/C=C/C(=O)O | inactive | 
COc1ccccc1C1=Nc2cccc3cccc(c23)N1 | 16.9 µM (active) | 
Cc1nn2c(=O)cc(COC(=O)CNC(=O)c3ccc(F)cc3)nc2s1 | inactive | 
CCOC(=O)c1ccc(NC(=O)Cn2c(=O)n(-c3ccc(C)cc3)c(=O)c3c2cnn3C)cc1 | inactive | 
COc1ccc(CC(=O)Nc2nc(-c3ccc(F)c(F)c3)cs2)cc1OC | inactive | 
CCOc1ccccc1NC(=O)CN1CCCN(Cc2cccc(Cl)c2)S1(=O)=O | inactive | 

Compound | Potency | activity change, negative = inhibition
CCc1ccccc1NC(=O)Cn1c(=O)n(CC2CCC(C(=O)NCCc3ccccc3)CC2)c(=O)c2ccccc21 (stereo unspecified) | inactive | 
COc1ccccc1N1CCN(C(=O)CSc2ncnc3c2cnn3-c2ccc(C)c(C)c2)CC1 | 8.49 µM (active) | 
COc1ccc(C(=O)C[n+]2ccc(C)cc2)cc1 | inactive | 
CC1CCCCN1S(=O)(=O)c1ccc(S(=O)(=O)N(CC(=O)Nc2ccccc2)Cc2cccs2)cc1 (stereo unspecified) | inactive | 
Cc1ccc(C(=O)O/N=C(\N)c2ccccn2)cc1Cl | 0.169 µM (active) | 
CCOc1ccc(NC(=O)C2CCN(S(=O)(=O)c3cc(-c4noc(C)n4)ccc3C)CC2)cc1 | inactive | 
CSc1nnc(-c2ccc(C(F)(F)F)cn2)o1 | inactive | 
CC(C)CN(C(=O)CSc1ncnc2sccc12)C1CCS(=O)(=O)C1 (stereo unspecified) | inactive | 
CCOc1ccc(-c2cc3c(=O)n(CC(=O)NCc4ccc(OC)cc4)ccn3n2)cc1 | inactive | 
CC(C)c1ccc(/C=C/C(=O)NCCCN2CCOCC2)cc1 | 21.3 µM (active) | 
O=C1CC[C@H](O)CCN1[C@H](CSc1ccc(Br)cc1)Cc1ccccc1 | inactive | 
CCC(=O)N1c2ccccc2CC1C(=O)N1CCN(c2cccc(OC)c2)CC1 (stereo unspecified) | inactive | 
COc1ccc(/C=N/Nc2nc3ccccc3c(=O)[nH]2)cc1 | 6.01 µM (active) | 
COc1ccc(-c2c(C#Cc3ccccc3)c3ccccc3n2C)cc1 | 12 µM (active) | 
Cc1cccc(C)c1NC(=O)CNC(=O)c1ccc2c(c1)OCCO2 | inactive | 
CCN(CC)CC(=O)Nc1nn(-c2ccccc2)nc1C(N)=O | inactive | 
CCn1c(SCC(=O)N/N=C/c2ccncc2)nc2ccccc21 | inactive | 
COCCn1cnc2c1c(=O)n(CC(=O)NN)c(=O)n2Cc1ccccc1 | inactive | 
CN(C)c1ccc(/C=N/NC(=O)C(O)c2ccc(Br)cc2)cc1 (stereo unspecified) | inactive | 
Cc1ccsc1-c1cc(C(=O)O)c2c(ccc3ccccc32)n1 | 5.36 µM (active) | 
Cc1c(O)c(C)c2c(c1O)C(=O)C[C@@H](c1ccccc1)O2 | inactive | 
Cn1nnnc1SCCCNCc1cccc(OCc2ccc(Cl)cc2)c1 | inactive | 
Cc1ccc(-n2c(-c3ccc(Cl)cc3)n[nH]c2=S)cc1 | inactive | 
